# Measurements from the supplement of paper PMC3334620.
# Whole data set: some 33,000 sequences, median “E-score (-0.5 to 0.5)” near -0.035, cut for the highest 2% near 0.34. This is one part of a sample in which the highest values are shown more often than they occur.
# Biological target: T1, Mot3 (UniProt P54785)
# T1 sequence: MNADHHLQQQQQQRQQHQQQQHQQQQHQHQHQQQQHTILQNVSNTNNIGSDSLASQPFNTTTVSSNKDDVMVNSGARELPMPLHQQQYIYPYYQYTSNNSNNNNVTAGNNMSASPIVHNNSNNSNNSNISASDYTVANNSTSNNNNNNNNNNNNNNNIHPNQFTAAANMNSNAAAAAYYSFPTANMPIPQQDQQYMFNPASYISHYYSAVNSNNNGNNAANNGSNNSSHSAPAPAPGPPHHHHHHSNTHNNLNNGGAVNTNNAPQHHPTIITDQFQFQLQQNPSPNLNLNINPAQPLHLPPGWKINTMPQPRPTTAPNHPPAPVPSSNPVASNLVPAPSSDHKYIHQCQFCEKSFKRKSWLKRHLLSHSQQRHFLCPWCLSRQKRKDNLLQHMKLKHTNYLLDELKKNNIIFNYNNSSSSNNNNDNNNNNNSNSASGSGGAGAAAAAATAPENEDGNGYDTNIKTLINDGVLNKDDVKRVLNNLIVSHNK
# Assay: PBM E-score (8-mer binding enrichment) (E-score (-0.5 to 0.5)); higher = stronger / more preferred TF binding
# Details: protein concentration: 200 nM; construct: GST-full length
# Summary of the method: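 Masliner-normalised scans of fluorescent anti-GST signal were the basis for scoring. That signal came from GST-tagged yeast transcription factors applied at about 100-200 nM to double-stranded universal all-10-mer Agilent arrays on fresh or once-stripped slides. Each ungapped eight-base word, pooled with its reverse complement, received an E-score from the Universal PBM Analysis Suite.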
row,Sequence,PBM E-score
1,GAAGGAAA,0.454
2,ATCTACCG,-0.115
3,ACATAGGC,0.373
4,GCATGTAA,0.41
5,ACCGAGGA,-0.111
6,ACAGTGGG,-0.0834
7,ACTCCGGG,-0.248
8,TAGGAGCA,0.0656
9,CAGTGTAC,0.0758
10,CGGGCACA,0.0796
11,CATCTTAA,0.0785
12,CTAGGCAA,0.474
13,ATACATAT,0.359
14,ACAGGTAT,0.194
15,GTAGGCCA,0.00764
16,GCACCTCC,-0.215
17,AGGGAACC,0.00909
18,CCTTTACC,0.102
19,GTGTATAA,0.343
20,TAAACATA,0.284
21,AAGGGGAA,-0.0624
22,GGCACGAC,0.36
23,GTGCCCCA,-0.248
24,AAAGGTAT,0.102
25,CCGGTACA,0.0242

row,Sequence,PBM E-score
1,ACTTTCCG,-0.182
2,CTAGACAC,0.0958
3,ATCACACA,0.143
4,AAGGGCAA,0.127
5,CCTACTCA,-0.046
6,CCAAGGCG,-0.0205
7,CATTTACC,0.158
8,ATGAAAGC,0.103
9,AATAAGGA,0.0872
10,ATACCCAT,0.142
11,CACAGGCC,0.0987
12,CTACCAGA,0.0177
13,CCGGTGCG,-0.0852
14,CGAGGCAG,-0.0696
15,GGACCGCC,-0.212
16,CATGTTTA,0.371
17,GTACATAA,0.306
18,AAGGTGTG,-0.0849
19,AACTAAGA,0.0799
20,CAGCAACC,-0.184
21,CGGCAAAG,-0.226
22,ACCCGTCA,-0.239
23,GGCATGCA,0.146
24,AGGCACGA,0.491
25,GGCCTCAA,0.00845

row,Sequence,PBM E-score
1,CGGTCTCC,-0.283
2,TAACAGAA,0.227
3,GGAGGCCA,-0.34
4,CCCAGGCG,-0.061
5,CCTTTACA,0.392
6,CTTAAAGC,0.00562
7,ACAGGCGC,0.371
8,ACGTGCTC,0.0193
9,CAGGAAAC,0.445
10,AAGCGTAA,0.0617
11,GGGCGTGA,-0.066
12,ATGTATTG,0.303
13,AGGCGAAC,-0.0626
14,CGACTAGA,-0.0287
15,AGGAACAG,0.434
16,GTTGCCCA,0.103
17,GTTGCCTA,0.488
18,CATATGTA,0.318
19,AGTGCCTA,0.484
20,AAAGGATA,-0.0444
21,CTGAACAG,-0.0714
22,CCTTCAGA,-0.0591
23,AAGGCATG,0.303
24,GCATCGCA,-0.36
25,CTTATGTC,0.0522

row,Sequence,PBM E-score
1,CGTGTACA,0.388
2,ATGTACAG,0.247
3,AGCGTGCA,0.092
4,ACAGGCGT,0.172
5,AATGTCTG,-0.0738
6,AAGTGTAC,0.0824
7,ACACGATC,0.347
8,ACCTCTCC,-0.144
9,ATAGGCAT,0.412
10,GCGCTCGA,-0.00313
11,GGCCGGAC,-0.187
12,GGGTACCC,-0.304
13,AGGAACGA,0.44
14,ACGCAACT,0.0644
15,ACTTACAT,0.311
16,ATTACAAT,0.299
17,TTACAGAA,0.106
18,CTTCCACA,-0.14
19,CTGTAACA,0.182
20,ACACAACA,0.307
21,ACAGGCGG,-0.015
22,CGCGGAAG,-0.172
23,GGGTAAAC,-0.0508
24,ATCCACCC,-0.246
25,AAGATGTA,0.194

row,Sequence,PBM E-score
1,GACAGGGA,-0.089
2,ACAGGCTA,0.183
3,AGTACATC,0.166
4,TAGCACGA,-0.0559
5,ATCGTGTA,0.39
6,CAGGTACC,0.434
7,AACCATCT,-0.143
8,CGGCAAAC,-0.217
9,GGCGCCCC,-0.0368
10,CGTTAAAA,0.151
11,AATACACA,0.389
12,AGGTACTG,0.258
13,GAAAGGAA,0.29
14,CTTAAGCA,0.104
15,CATCTACA,0.262
16,CCAACTAA,0.0699
17,TCTAGGCA,0.458
18,ATGTACAC,0.338
19,GCTGCAAC,-0.242
20,ATTAAGGA,0.0441
21,AATTACAT,0.419
22,CCTAGGCG,-0.157
23,GTTCCTAA,0.431
24,GTCCTAAA,0.125
25,ACTGGGCG,-0.198

row,Sequence,PBM E-score
1,CTTGCCGA,-0.0816
2,CAGGTACA,0.406
3,AAGATTGT,0.126
4,CAAAGGCG,0.233
5,AACGTGTA,0.415
6,AACCTGAC,-0.0317
7,CTAGGTAC,0.26
8,GCTTATCC,-0.179
9,CTAAGGAA,0.366
10,CTTTCCCA,-0.0799
11,CAGGCATG,0.358
12,AGCAGTCA,0.0249
13,CGCAGGAA,0.356
14,CAATGTAC,0.184
15,CGAACTAA,0.031
16,ATTTACAC,0.412
17,AACAGGCG,0.167
18,CCCATGAG,-0.314
19,AGTGTGTA,0.247
20,GCGCGTAA,0.34
21,CATAGAAC,-0.0217
22,GTGCCTAA,0.49
23,TACCTTCA,0.376
24,GGTACCTA,0.424
25,GTACATGA,0.328

row,Sequence,PBM E-score
1,AAGGTACG,0.436
2,AGGAAACT,0.421
3,AGAGTTTC,-0.198
4,ATAACACA,0.332
5,ACTGTAAT,0.169
6,CTAGGCCC,-0.21
7,CAATGGAC,-0.189
8,TGGAGGAA,0.0436
9,GCACAGCA,0.144
10,AGTTCCTC,0.0435
11,GAAATTTA,0.165
12,CGTACCTC,-0.144
13,GACTAATC,-0.182
14,CTTTTACC,0.141
15,AGCCAACG,0.0732
16,ATAGGCAC,0.491
17,CTAGGCAG,-0.0742
18,ACACGTGG,0.236
19,AGTGTCTA,0.0204
20,AGGCACCT,0.491
21,CCCGCTTC,-0.191
22,AAACAGCT,-0.268
